The values below come from PubChem BioAssay (NCI).

This is part of a sample that, as a whole, favours compounds with a hit. Of some 83,000 tested, about 20% had one in any assay.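 48-hour exposure, single concentration, 96-well plates; percent growth endpoint where 0 means no net growth. Active: below 10.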 Values without a mark were called inactive. The source made the active and inactive calls.

The subject of this test is HL-60(TB) leukemia. As to the kind of experiment: NCI-60 one-dose screen, 48 h (100 = growth as untreated, 0 = no growth, -100 = all killed). Conditions: 10 µM unless noted.
`COc1ccc(/C=C2\COc3ccc(-c4ccccc4)cc3C2=O)cc1O`: the growth was -34% (active). The value for `COc1ccc(C2C3=C(COC3=O)N(CCO)c3cc4c(cc32)CCC4)cc1OC` (stereo not given) was 0.0588% (active). Then `CCCCCCCCCCN=C(c1ccc(N(C)C)cc1)c1ccc(N(C)C)cc1`, with 11.2%. The value for `Nc1ncnc(Nc2ccc(C(F)(F)F)cc2)n1` was 89.2%; that for `CC1(C)OC2[C@@H](CNC(=O)NC(=O)NC(=O)CI)O[C@@H](n3cnc4c(NC(=O)Nc5ccccc5)ncnc43)[C@H]2O1` (stereo not given in full) was 77.2%. `CNC(=O)NN`: the growth is 64%. Then `O=C(Nc1nc2ccc(C(=O)N3CCN(/C=C/c4ccccc4)CC3)cc2s1)c1ccc(NCCc2ccccc2)c([N+](=O)[O-])c1`, with 80.5%.

Consider `COc1ccc(Cn2cc3c(c2-c2ccccc2)CCc2cnoc2-3)cc1`, for which the growth was 4.48% (active).

In the case of `COc1cc(/C=N/NC(=O)c2ccc(C(F)(F)F)nc2Nc2cc(Cl)ccc2C)cc(OC)c1OC`, the growth was 107%. Then `O=C(O)Cc1ccc(Cl)cc1`, with 22.4%. On to `CNCCNc1nc2ccccc2c2c(=O)c3cc(F)ccc3sc12`, for which the growth is -33.1% (active). The value for `CSc1nc2ccccc2cc1/C=C1/C=C(c2ccccc2)NC1=O` was 85.7%; that for `COc1cccc2cc(N(C)c3ncnc4ccccc34)ccc12` was -29.1% (active); that for `CCCCOc1ccc(/C=C2/SC(N3CCOCC3)=NC2=O)cc1OCC` was 101%.

In the case of `O=C1c2c(O)cc(O)cc2-c2c(-c3ccc(O)cc3)oc3cc(O)cc1c23`, the growth was 17%. The value for `COc1cc2cc(Oc3ccc(NC(=O)Nc4ccccc4)cc3)c(C)nc2cc1OCCN1CCCCC1` was -46.8% (active). The value for `O=CNc1c(Cl)cc2c(c1Cl)Cc1cc([N+](=O)[O-])ccc1-2` was 17.5%. With `O=C(O)c1cc2ccccc2s1`, the growth was 112%. The value for `Cc1csc(NC(=O)c2sc3nc(-c4cccs4)ccc3c2N)n1` was 105%; that for `CS(=O)(=O)Nc1cc(-c2ccc3ncnc(Nc4ccc5c(cnn5Cc5ccncc5)c4)c3c2)cnc1Cl` was 15.4%. The value for `O=C(Cc1c(F)cccc1Cl)Nc1ccc(S(=O)(=O)Nc2ncccn2)cc1` was 120%. On to `Oc1cccc(-c2nc(N3CCOCC3)c3c4c(sc3n2)CCCC4)c1`, for which the growth is 74.7%. The value for `CN(C)CCNC(=O)c1cc2c3cc(Cl)ccc3[nH]c2c2ncccc12` was -64.8% (active); that for `COc1cc(-c2csc(NC(=O)c3ccc(N4CCOCC4)c(C(F)(F)F)c3)n2)cc(OC)c1OC` was 15.6%; that for `CCN(CC)c1cc(C)c(Cc2c(OC)ccc3ccccc23)cc1C` was 82.2%. On to `Cc1cc(C)c2c(c1)N1OC(C2)C[C@H]1/C=C/c1ccccc1` (stereo not given in full), for which the growth is 82.2%. The value for `Nc1ncnc2c1N=C(c1ccc3c(c1)OCO3)CC(c1cccc(Nc3ccnc4cc(C(F)(F)F)ccc34)c1)N2` (stereo not given) was 92.9%. The value for `COc1ccc(C2C=C(c3ccc(OC)c(OC)c3)N=C3SC=CN32)c(Br)c1` (stereo not given) was 57.6%; that for `COc1ccc(-c2ccc(NC(=O)Nc3ccc(Cl)c(C(F)(F)F)c3)c(C)n2)cc1` was 32.3%. Take `CS(=O)(=O)c1ccc(C(=O)N/N=C/c2ccc3c(c2)OCO3)cc1`: the growth was 57%. The value for `CC(=O)Nc1ccc(C(=O)Nc2cc(-c3ccccc3)ccc2N)cc1` was 65.5%; that for `C/C=C/C/C=C/[C@H](C)C[C@H](O)[C@@H]1C[C@@H]2O[C@H]2/C=C/[C@@H]2OC(C)(C)O[C@H]2/C=C/C[C@H](C)CC(=O)O1` was 31.2%. Then `CCCCNC(=O)Oc1ccc(/C(=C(\C)c2ccc(Cl)cc2)c2ccc(OCCN3CCCCC3)cc2)cc1`, with 64.9%; and `COc1ccc(Nc2c3ccccc3nc3ccccc23)cc1`, with 12.8%; and `CC/C=C\C=C/C(=O)N/C=C/CC1Cc2cccc(O)c2C(=O)O1` (stereo not given), with 17.4%.

For `C=CN(C)S(C)(=O)=O`, the growth is 5.83% (active).

Take `O=[N+]([O-])c1ccc(OCCCOc2ccccc2)cc1`: the growth is 95.5%. For the molecule `COc1cc2ncnc(Nc3cccc(Cl)c3F)c2cc1OC(=O)N1CCN(C)C[C@H]1C`, the growth was 102%.

With `COc1cccc2c(=O)c3c(sc12)c(NCCCN)nc1ccccc13`, the growth was 44.2%. `CC1CN(C2CCCCC2)C(=S)N(c2ccccc2)C1=O` (stereo not given): the growth was 85%.
